{
  "source": "the antibiotic and cytotoxicity screens of Wong et al. (2023)",
  "note": "Among all 39,000 compounds or so, about 3,300 (8.5%) were called active. This is one part of a sample in which actives are shown more often than they occur.",
  "data": [
    {"tested_on": "HepG2", "experiment": "cytotoxicity call (relative viability < 0.9)", "settings": "10 µM", "values": [
      {"molecule": "C[C@@H]1CCCCO[C@@H](CN(C)Cc2ccc(Cl)c(Cl)c2)[C@@H](C)CN([C@H](C)CO)C(=O)c2cc(NC(=O)c3ccccc3)ccc2O1", "cytotoxicity call": "inactive"},
      {"molecule": "O=C(O)[C@@H]1CCCC[C@@H]1C(=O)N1CCc2ccccc2[C@H]1CN1C(=O)c2ccccc2C1=O.O=C(O)[C@H]1CCCC[C@@H]1C(=O)N1CCc2ccccc2[C@H]1CN1C(=O)c2ccccc2C1=O", "cytotoxicity call": "inactive"},
      {"molecule": "C[C@@H]1CN([C@H](C)CO)C(=O)c2cc(NC(=O)Nc3ccc(C(F)(F)F)cc3)ccc2O[C@@H]1CN(C)Cc1ccc(C(F)(F)F)cc1", "cytotoxicity call": "active"},
      {"molecule": "C=CC(=O)N1C[C@@H]2CC[C@H](O)[C@@H]2C1", "cytotoxicity call": "inactive"},
      {"molecule": "C[C@H](CO)N1C[C@H](C)[C@@H](CN(C)Cc2ccc(C(F)(F)F)cc2)Oc2c(NC(=O)Nc3ccc(F)cc3)cccc2C1=O", "cytotoxicity call": "active"},
      {"molecule": "Cc1noc(C)c1NC(=O)N[C@@H]1CC[C@@H](CC(=O)NCCCN(C)C)O[C@@H]1CO", "cytotoxicity call": "inactive"},
      {"molecule": "Cl.O=C1CN2Cc3c(ccc(Cl)c3Cl)N=C2N1", "cytotoxicity call": "active"},
      {"molecule": "C[C@H]1CN([C@@H](C)CO)C(=O)c2cc(NC(=O)Nc3ccc(C(F)(F)F)cc3)ccc2O[C@@H]1CN(C)S(=O)(=O)c1ccc(F)cc1", "cytotoxicity call": "inactive"},
      {"molecule": "O=C(Cc1nn[nH]n1)NS(=O)(=O)c1ccccc1", "cytotoxicity call": "inactive"},
      {"molecule": "COc1cccc(S(=O)(=O)Nc2ccc3c(c2)[C@@H]2C[C@H](CC(=O)NCCc4ccccc4)O[C@@H](CO)[C@@H]2O3)c1", "cytotoxicity call": "inactive"},
      {"molecule": "Cc1noc(C)c1NC(=O)Nc1ccc2c(c1)CC(=O)N([C@@H](C)CO)C[C@@H](C)[C@@H](CN(C)CC1CC1)O2", "cytotoxicity call": "inactive"},
      {"molecule": "C[C@@H]1CN([C@@H](C)CO)C(=O)c2cc(NC(=O)Cn3cnnn3)ccc2O[C@H]1CN(C)C(=O)Nc1ccc2c(c1)OCO2", "cytotoxicity call": "inactive"},
      {"molecule": "C[C@H]1CCCCO[C@H](CN(C)C(=O)Cc2ccccc2)[C@@H](C)CN([C@@H](C)CO)C(=O)c2cc(NC(=O)Nc3ccc4c(c3)OCO4)ccc2O1", "cytotoxicity call": "inactive"},
      {"molecule": "C[C@@H]1CCCCO[C@@H](CN(C)S(C)(=O)=O)[C@H](C)CN([C@@H](C)CO)C(=O)c2cc(NS(=O)(=O)c3cn(C)cn3)ccc2O1", "cytotoxicity call": "inactive"},
      {"molecule": "COc1ccc(S(=O)(=O)Nc2ccc3c(c2)C(=O)N([C@H](C)CO)C[C@H](C)[C@H](CN(C)S(=O)(=O)c2ccc(C)cc2)O3)cc1", "cytotoxicity call": "inactive"},
      {"molecule": "COc1ccc(-c2nc(N3CCOCC3)c3sc(CN(C)c4ncc(C(=O)NO)cn4)cc3n2)cn1", "cytotoxicity call": "active"},
      {"molecule": "C[C@@H]1CN([C@@H](C)CO)C(=O)c2cc(C#Cc3cccc(F)c3)cnc2O[C@H]1CN(C)CC1CCOCC1", "cytotoxicity call": "inactive"},
      {"molecule": "COc1ccccc1C(=O)Nc1ccc2c(c1)C(=O)N(C)[C@@H]1CC[C@H](CC(=O)NCc3ccc(Cl)c(Cl)c3)O[C@H]1CO2", "cytotoxicity call": "inactive"},
      {"molecule": "C[C@@H]1CN([C@@H](C)CO)C(=O)c2cccc(NC(=O)c3cnccn3)c2O[C@H]1CN(C)S(=O)(=O)c1cccs1", "cytotoxicity call": "inactive"},
      {"molecule": "C[C@@H]1CN([C@H](C)CO)C(=O)c2cccc(N(C)C)c2O[C@H]1CN(C)S(C)(=O)=O", "cytotoxicity call": "inactive"},
      {"molecule": "COc1ccc(NC(=O)Nc2ccc3c(c2)[C@@H]2C[C@H](CC(=O)N4CCN(C)CC4)O[C@@H](CO)[C@@H]2O3)cc1", "cytotoxicity call": "inactive"},
      {"molecule": "COC(=O)c1c2oc(c1C(=O)OC)C(=O)N[C@H](Cc1ccccc1)Cn1cc(nn1)CNC(=O)[C@@H](Cc1ccccc1)NC(=O)N[C@@H](COC(=O)NCCCCCC(=O)NO)CC2", "cytotoxicity call": "inactive"},
      {"molecule": "Cc1noc(C)c1S(=O)(=O)N(C)C[C@H]1Oc2ccc(NS(C)(=O)=O)cc2C(=O)N([C@@H](C)CO)C[C@H]1C", "cytotoxicity call": "inactive"},
      {"molecule": "C[C@H]1CN([C@@H](C)CO)C(=O)c2cc(C#CCc3ccccc3)cnc2O[C@@H]1CN(C)C(=O)Cc1cccnc1", "cytotoxicity call": "inactive"},
      {"molecule": "O=C(NC[C@@H](O)CO)c1c(I)c(C(=O)NC[C@@H](O)CO)c(I)c(N(CCO)C(=O)CO)c1I", "cytotoxicity call": "inactive"},
      {"molecule": "COc1ccc(CN(C)C[C@@H]2OCCCC[C@H](C)Oc3ccc(NC(=O)Nc4ccc(F)cc4)cc3C(=O)N([C@@H](C)CO)C[C@@H]2C)cc1", "cytotoxicity call": "active"},
      {"molecule": "C[C@@H]1CN([C@H](C)CO)C(=O)c2cccc(NC(=O)c3nc4ccccc4s3)c2O[C@H]1CN(C)CC1CCCCC1", "cytotoxicity call": "inactive"},
      {"molecule": "C[C@@H]1CCCCO[C@@H](CN(C)S(C)(=O)=O)[C@H](C)CN([C@@H](C)CO)C(=O)c2cc(N(C)C)ccc2O1", "cytotoxicity call": "inactive"},
      {"molecule": "COc1ccccc1CN1C(=O)c2ccccc2[C@](Cc2ccccc2I)(C(=O)NCC(C)C)[C@@H]1c1ccc(CO)cc1", "cytotoxicity call": "inactive"},
      {"molecule": "COc1cc(N2CCC(N)CC2)ccc1Nc1ncc(Cl)c(-c2c[nH]c3ccccc23)n1", "cytotoxicity call": "active"},
      {"molecule": "CC[C@@H](O)C[C@H]1CC[C@H]([C@@H](C)C(=O)O[C@@H](C)C[C@H]2CC[C@H]([C@@H](C)C(=O)O[C@@H](C)C[C@H]3CC[C@H]([C@@H](C)C(=O)O[C@@H](C)C[C@H]4CC[C@H]([C@@H](C)C(=O)O)O4)O3)O2)O1", "cytotoxicity call": "active"},
      {"molecule": "C=CCC[C@@H](Cc1ccc(F)cc1)C(=O)O[C@H](CNC(=O)[C@@H](CC=C)CC(=O)N(CCO)Cc1ccccc1)c1ccccc1", "cytotoxicity call": "inactive"},
      {"molecule": "C[C@H]1CN([C@@H](C)CO)C(=O)c2cccc(NS(=O)(=O)c3ccc(F)cc3)c2O[C@@H]1CN(C)Cc1ccncc1", "cytotoxicity call": "inactive"},
      {"molecule": "Cc1noc(C)c1NC(=O)N(C)C[C@H]1Oc2ncc(C#CCC(C)C)cc2C(=O)N([C@@H](C)CO)C[C@@H]1C", "cytotoxicity call": "inactive"},
      {"molecule": "C[C@@H]1CN([C@H](C)CO)C(=O)c2cc(NC(=O)Cc3ccccc3)ccc2O[C@@H](C)CCCCO[C@@H]1CN(C)Cc1ccc(Cl)c(Cl)c1", "cytotoxicity call": "inactive"},
      {"molecule": "C[C@@H]1CN([C@H](C)CO)C(=O)c2cc(C#Cc3cccc(F)c3)cnc2O[C@@H]1CN(C)CC1CCOCC1", "cytotoxicity call": "inactive"},
      {"molecule": "COc1cc(N2CCC(O)CC2)ccc1Nc1cc(Nc2ccccc2S(=O)(=O)C(C)C)c2cc[nH]c2n1", "cytotoxicity call": "inactive"},
      {"molecule": "Cc1ccc(S(=O)(=O)Nc2cccc3c2O[C@H](CN(C)S(=O)(=O)c2cccs2)[C@@H](C)CN([C@@H](C)CO)C3=O)cc1", "cytotoxicity call": "inactive"},
      {"molecule": "C[C@H](CO)N1C[C@H](C)[C@@H](CN(C)Cc2ccc(-c3ccccc3)cc2)Oc2ccc(NC(=O)Nc3ccc4c(c3)OCO4)cc2C1=O", "cytotoxicity call": "inactive"},
      {"molecule": "C[C@@H]1CN([C@H](C)CO)C(=O)Cc2cc(NS(=O)(=O)c3cccs3)ccc2O[C@H]1CN(C)Cc1ccc(Oc2ccccc2)cc1", "cytotoxicity call": "active"},
      {"molecule": "COc1ccc(CN(C)C[C@H]2OCCCC[C@H](C)Oc3ccc(NC(=O)Nc4cccc5ccccc45)cc3C(=O)N([C@H](C)CO)C[C@H]2C)cc1", "cytotoxicity call": "inactive"},
      {"molecule": "C[C@H](CO)N1C[C@H](C)[C@H](CN(C)Cc2ccc(Cl)c(Cl)c2)OCCCC[C@H](C)Oc2ccc(NC(=O)Nc3ccccc3)cc2C1=O", "cytotoxicity call": "inactive"},
      {"molecule": "COCC#Cc1ccc2c(c1)O[C@H](CN(C)C(=O)C1CCCCC1)[C@@H](C)CN([C@@H](C)CO)S2(=O)=O", "cytotoxicity call": "inactive"},
      {"molecule": "COc1ccc(-c2oc3cc(OC)c(OC)c(OC)c3c(=O)c2OC)cc1OC", "cytotoxicity call": "active"},
      {"molecule": "C[C@H]1CN([C@@H](C)CO)C(=O)Cc2cc(NS(=O)(=O)c3ccccc3)ccc2O[C@H]1CN(C)Cc1ccc2c(c1)OCO2", "cytotoxicity call": "inactive"},
      {"molecule": "Cc1ccc(S(=O)(=O)N(C)C[C@H]2OCCCC[C@H](C)Oc3ccc(NS(=O)(=O)c4ccc(F)cc4)cc3C(=O)N([C@H](C)CO)C[C@@H]2C)cc1", "cytotoxicity call": "inactive"},
      {"molecule": "COC(=O)[C@@H]1CC(=O)N(C(C)C)C1", "cytotoxicity call": "inactive"},
      {"molecule": "N[C@@H](CCc1ccccc1Cl)c1ccc2c(c1)OCCO2", "cytotoxicity call": "active"},
      {"molecule": "COc1cccc(S(=O)(=O)Nc2ccc3c(c2)[C@H]2C[C@H](CC(=O)NC4CCCCC4)O[C@@H](CO)[C@H]2O3)c1", "cytotoxicity call": "inactive"},
      {"molecule": "C[C@@H]1CN([C@@H](C)CO)C(=O)Cc2cc(NS(=O)(=O)c3cccs3)ccc2O[C@@H]1CN(C)S(=O)(=O)c1cn(C)cn1", "cytotoxicity call": "inactive"},
      {"molecule": "C[C@H]1CC=CC[C@H](c2cccc(Cl)c2)NC(=O)[C@H](Cc2ccccc2)N(C)C(=O)c2ccccc2O1", "cytotoxicity call": "inactive"},
      {"molecule": "COc1ccc(S(=O)(=O)Nc2ccc3c(c2)C(=O)N([C@H](C)CO)C[C@H](C)[C@@H](CN(C)Cc2ccc(Cl)c(Cl)c2)O3)cc1", "cytotoxicity call": "inactive"},
      {"molecule": "C[C@@H]1CN([C@@H](C)CO)C(=O)Cc2cc(NS(=O)(=O)c3cn(C)cn3)ccc2O[C@@H]1CN(C)S(=O)(=O)c1ccc(Cl)cc1", "cytotoxicity call": "inactive"},
      {"molecule": "O=C(C[C@H]1CC[C@H]2[C@@H](COC[C@@H](O)CN2C(=O)Nc2ccc(F)cc2)O1)NCCCN1CCOCC1", "cytotoxicity call": "inactive"},
      {"molecule": "C[C@H](CO)N1C[C@H](C)[C@H](CN(C)S(=O)(=O)c2cccs2)OCCCC[C@H](C)Oc2ccc(NC(=O)Nc3ccc(F)cc3)cc2C1=O", "cytotoxicity call": "inactive"},
      {"molecule": "C[C@H]1CCCCO[C@H](CN(C)C(=O)Nc2ccc(C(F)(F)F)cc2)[C@@H](C)CN([C@@H](C)CO)C(=O)c2cc(NC(=O)CCC(F)(F)F)ccc2O1", "cytotoxicity call": "active"},
      {"molecule": "COC1=C2C[C@@H](C)C[C@H](OC)[C@H](O)[C@@H](C)/C=C(\\C)[C@H](OC(N)=O)[C@@H](OC)/C=C/C=C(\\C)C(=O)NC(=CC1=O)C2=O", "cytotoxicity call": "active"},
      {"molecule": "COC(=O)CCC(C)C1CCC2C3C(O)CC4CC(O)CCC4(C)C3CC(O)C12C", "note": "(stereo not drawn)", "cytotoxicity call": "active"}
    ]}
  ]
}
